M1 ag: M1 muscarinic receptor agonists, primary screen, CHO-M1 cells, Fluo-4 calcium, agonist mode. Muscarinic acetylcholine receptor M1. B-score at 10 µM. Fluo-4 calcium fluorescence; active compounds read high. actives 3% (n = 64,000). AID 626, 2007;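 active = fluorescence rise, raw or as B-score row- and column-corrected plate score, outside the 99.7% band of its plate's samples, either direction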
MMP-13 inhibitor: human MMP13 inhibitors, primary screen, biochemical, FRET peptide cleavage; MMP-13 fTHP FRET cleavage, Mca fluorescence; inhibition, % at 4 µM; actives 0.07% (n = 65,000); AID 570, 2006;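 active = inhibition above the mean of compound-free control plate wells plus 3 SD, cut at about 14% in these data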;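 note: 0% = DMSO wells and 100% = wells with reference MMP-13 inhibitor after basal subtraction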
M1 antag: antagonists of rat M1 muscarinic receptor; Muscarinic acetylcholine receptor M1 (Rattus norvegicus), P08482; CHO-M1 cells, Fluo-4 calcium, ACh EC80 antagonist mode; active compounds read low; B-score at 10 µM; actives 3.4% (n = 64,000); AID 628, 2007;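 active = calcium fluorescence response, raw or row-and-column corrected B-score, differing from the plate sample mean either way at a set confidence level, mostly lower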
Target sequence (P08482 whole entry, looked up): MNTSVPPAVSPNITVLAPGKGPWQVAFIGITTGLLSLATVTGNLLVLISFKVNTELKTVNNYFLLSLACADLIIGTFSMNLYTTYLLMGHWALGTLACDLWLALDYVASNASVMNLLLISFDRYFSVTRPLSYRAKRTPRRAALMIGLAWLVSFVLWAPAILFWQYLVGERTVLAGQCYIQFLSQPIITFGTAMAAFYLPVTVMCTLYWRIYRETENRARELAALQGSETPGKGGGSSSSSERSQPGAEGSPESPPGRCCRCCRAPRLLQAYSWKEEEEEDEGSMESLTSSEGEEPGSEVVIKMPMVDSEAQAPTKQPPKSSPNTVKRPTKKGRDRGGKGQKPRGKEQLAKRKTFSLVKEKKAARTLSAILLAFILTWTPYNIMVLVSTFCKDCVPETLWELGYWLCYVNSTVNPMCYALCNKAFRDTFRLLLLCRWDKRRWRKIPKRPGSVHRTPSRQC
MKP-1 inh: MKP-1 phosphatase inhibitors, primary screen, biochemical, in vitro | recombinant MKP-1, OMFP hydrolysis fluorescence | inhibition, %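 (compounds tested at a single concentration somewhere between 10 and 100 µM)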 | actives 0.15% (n = 65,000) | AID 374, 2006;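 active = inhibition above about 50%, limit read from the data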;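 note: 0% = DMSO max control wells and 100% = wells with enzyme stopped by NaOH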
Cdc25B inh: inhibitors of Cdc25B phosphatase catalytic domain, primary screen, biochemical, OMFP fluorescence; M-phase inducer phosphatase 2 (Homo sapiens), P30305; recombinant Cdc25B, OMFP fluorescence Ex485/Em525; inhibition, %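 (compounds tested at 10 µM final in the well)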; actives 0.1% (n = 65,000); AID 368, 2006; in the data active = inhibition above about 50%
Hsp90 block: tumor Hsp90 inhibitors, primary screen, cell lysate, fluorescence polarization, NCI-N417 lysate | Cy3B-geldanamycin FP displacement | actives 0.35% (n = 64,000) | inhibition, % at 30 µM;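 active = inhibition above 50%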;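 note: 0% = tracer plus lysate wells and 100% = tracer alone without lysate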
M1 antag conf: rat M1 muscarinic receptor antagonists, confirmation, CHO cells, Fluo-4 calcium, duplicate. shares compounds with M1 antag. ACh EC80 antagonism; active compounds read low. calcium response (max-min fluorescence) at 10 µM. actives 43% (n = 1,700). AID 677, 2007;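 active = calcium response below the same-plate mean of wells given acetylcholine alone at its 80%-effect dose, minus 3 SD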;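 note: raw fluorescence intensity difference in arbitrary instrument units and not normalized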
mGluR4 antag: human mGluR4 response to M1 antagonist hits, M1 allosteric modulator project, cell-based, antagonist mode, secondary assay 1 | shares compounds with M1 antag | CHO-mGluR4 calcium flux, Fluo-4 fluorescence, glutamate EC80; active compounds read low | fluorescence response (max-min) at 10 µM | actives 0.9% (n = 1,700) | AID 678, 2007;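 active = fluorescence response below the plate's average for near-maximal glutamate wells, less 3 SD of those wells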;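 note: raw unnormalized fluorescence span taken in the window right after glutamate addition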
* hit, by the source's call; i = inactive; x = not tested or not shown. This is a sample that favours compounds with a hit; in the whole collection about 6.1% have one here.

SMILES | M1 ag | MMP-13 inhibitor | M1 antag | MKP-1 inh | Cdc25B inh | Hsp90 block | M1 antag conf | mGluR4 antag
O=C(NCCN1CCCCCC1)C1CCC(CNS(=O)(=O)c2cccc3cccnc23)CC1 (configuration not stated) | -0.18 | 0 | -2* | 1 | -3 | -2 | 521 | 244
Cc1nn(C)c(C)c1CN(C)C(=O)c1cc2n(n1)C(C(F)(F)F)CC(c1cccs1)N2 (configuration not stated) | -1.8 | 4 | -3.5* | 3 | -17 | 0 | 590 | 244
O=C(CN1CCN(CCOCCO)CC1)N1c2ccccc2Sc2ccc(Cl)cc21 | -0.34 | -1 | -17* | -2 | 1 | -2 | 24* | 236
COc1ccccc1/C=c1\sc2nc(-c3ccco3)nn2c1=O | 1.5 | 2 | 0.097 | 32 | 29 | -4 | x | x
CC(C)n1c(=N)c(C(=O)NCCc2ccccc2)cc2c(=O)n3ccccc3nc21 | 4.1 | i | -4.1* | -5 | -7 | -1 | 445* | 247
COC(=O)c1ccc2c(c1)S(=O)(=O)NC(=NCc1ccco1)S2 | -1 | -14 | -0.88 | 0 | -11 | -3 | x | x
Cn1c(=O)[nH]c(=O)c2c1nc(SCCN1CCCCC1)n2Cc1ccccc1 | 0.0092 | -2 | -3.8* | 4 | -7 | 2 | 530* | 205
CC(=O)Nc1ccc(S(=O)(=O)N2CCN(c3cc(C)nc4ccccc34)CC2)cc1 | -0.17 | 6 | -2.3 | 9 | -12 | 0 | x | x
Cc1cccn2c(=O)c3cc(C#N)c(=NC(=O)c4ccc5c(c4)OCO5)n(CC(C)C)c3nc12 | -0.54 | -3 | -0.35 | 16 | -1 | -6 | x | x
CCOC(=O)c1[nH]c2ccc(OCC)cc2c1NC(=O)CN1CCN(c2ccccn2)CC1 | 1 | -140 | -2.5* | 3 | -1 | -1 | 581 | 198
CN1CCc2c(sc3c2C(=O)NC(c2cccs2)N3)C1 (configuration not stated) | -0.75 | -35 | -0.45 | -31 | -14 | -17 | x | x
Cc1ccc(-n2c(SCC(=O)Nc3cc(C)on3)nc3c(c2=O)SC(C)C3)cc1 (configuration not stated) | 0.62 | 6 | 0.07 | 3 | -4 | 0 | x | x
O=C(O)[C@@H]1C[C@@H](C(=O)O)N1 | x | x | x | x | x | 1 | x | x
CCCCNC(=O)N1CCOCCOCCN(C(=O)NCCCC)CCOCC1 | 0.059 | 1 | -2.3* | -19 | 9 | -2 | 589 | 244
O=C(CCCN1CCC(c2ccccc2)C1)c1ccc2c(c1)OCCO2 (configuration not stated) | -0.55 | 4 | -8.8* | -11 | -20 | -1 | 251* | 229
Cc1ccc2oc(=O)c3cnn(CC(=O)NC4CCC(C)CC4)c3c2c1 (configuration not stated) | -0.77 | 1 | -0.98 | 14 | -9 | -6 | x | x
CCCCNCCCOc1cccc(Cl)c1 | -2.8* | -1 | -4.6* | 8 | -1 | -1 | 483 | 219
C=CCNC(=O)C(C#N)c1nc2ccccc2nc1N1CCCCCC1 (configuration not stated) | 1.6 | -57 | -2.8* | 15 | 13 | -8 | 603 | 274
Clc1ccc(Cl)c(-c2ccc(/C=N/c3ncn[nH]3)o2)c1 | -1 | 0 | 0.54 | -7 | -24 | -1 | x | x
CC(C)(C)Cc1nc(-c2ccccn2)no1 | 0.015 | -3 | -0.015 | -9 | 0 | -2 | x | x
COCCn1c(SCC(=O)OC(C)C)nnc1-c1ccccc1 | 1 | -1 | 0.78 | -11 | -9 | -8 | x | x
O=C(CCSc1nc(-c2ccco2)cc(C(F)(F)F)n1)N1CCN(c2ccccc2)CC1 | 0.35 | 2 | -3.8* | 12 | -12 | 1 | 668 | 189
CCCC1(CCC)NC(=O)NC1=O | 0.05 | 2 | -2.9* | -7 | -15 | -4 | 587 | 249
CCCNS(=O)(=O)c1ccc(CCC(=O)N2CCC(C)CC2)cc1 | 0.04 | 6 | -2* | 6 | -8 | -1 | 643 | 253
O=C(Cn1ncn2c(cc3ccccc32)c1=O)NCc1ccco1 | 0.57 | -10 | 0.61 | 35 | -3 | -7 | x | x
SMILES | M1 ag | MMP-13 inhibitor | M1 antag | MKP-1 inh | Cdc25B inh | Hsp90 block | M1 antag conf | mGluR4 antag
CCC(Sc1nc(=O)cc(N)n1-c1ccccc1)C(=O)Nc1ccc(Cl)cn1 (configuration not stated) | -0.26 | 0 | 0.25 | -8 | -11 | -1 | x | x
CC(C)C(NS(=O)(=O)c1ccc2c(c1)oc(=O)n2C)C(=O)N1CCN(Cc2ccccc2)CC1 (configuration not stated) | 0.0029 | -2 | -0.46 | 11 | -9 | -2 | x | x
CCCCS/C(=C(/C#N)C(N)=O)c1cc2c([nH]1)CCCC2 | 0.18 | 11 | -6* | 31 | -12 | -3 | 140* | 267
O=C(Nc1ccc2nc(-c3cccs3)c(-c3cccs3)nc2c1)N1CCOCC1 | 0.16 | -28 | -12* | 33 | -35 | -9 | 138* | 206
CCOC(=O)c1c(NC(=O)CSc2nc3cccnc3n2C)sc(C(C)=O)c1C | 0.53 | 4 | -0.21 | 11 | -26 | 1 | x | x
CCN(CC)C(=O)C1CCCN(Cc2ccc(N(C)C)cc2)C1 (configuration not stated) | -0.37 | -6 | 0.11 | 1 | -12 | -3 | x | x
COc1cccc(-c2nc(NCCN3CCOCC3)c3ccccc3n2)c1O | 7.4 | -1 | -1.9 | -10 | 6 | 0 | x | x
CC(=O)c1ccccc1OCCCN1CCCCC1 | 0.13 | -7 | -2.3* | 0 | -9 | -3 | 356* | 225
Cc1ccnc(SCCn2c(N3CCOCC3)nc3c2c(=O)n(C)c(=O)n3C)n1 | -1.3 | 4 | -0.44 | 1 | 7 | -3 | x | x
CN1CCN(C(=O)c2ccc(COc3ccc(Cl)cc3Cl)cc2)CC1 | -1.2 | -2 | -2.7* | 10 | -7 | -1 | 529 | 228
CCN(CC)c1ccc(C2C(C(=O)OC)=C(C)NC(C)=C2C(=O)OC)cc1 | -0.19 | 3 | -2.7* | -2 | -5 | -1 | 209* | 249
Cn1c(CNc2ccc(Cl)cc2)nc2ccccc21 | -0.5 | 5 | 0.089 | 2 | -8 | -5 | x | x
O=C1c2ccccc2CN1CCNS(=O)(=O)c1ccc(Cl)cc1 | -0.063 | 3 | -1.8* | -9 | -4 | -2 | 674 | 261
